Sampled rows, rich in hits. Any-hit rate of the full collection: about 3.7%.
NLRP3 yeast inh: NALP3 inflammasome inhibitors in reconstituted yeast, primary screen, luminescence, uHTS; Yeast reconstituted NLRP3/ASC/caspase-1, beta-gal luminescence, 24 h; inhibition, % at 10 µM; 0.39% of 330,000 active; AID 2825, 2010;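 active = inhibition of 50% or more; inactive = inhibition below 50%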;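 also: plate controls were induced DMSO wells for no effect and uninduced yeast grown without galactose for full effect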
TIM10 inh: growth inhibitors of isogenic TIM10 control yeast, primary screen, counter-screen for tim10-1 yeast inhibitor project, luminescence, uHTS | S. cerevisiae TIM10 strain growth, BacTiter-Glo luminescence, 24 h | inhibition, % at 10 µM | 1.4% of 330,000 active;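 active = inhibition of 40% or more at the single tested concentration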;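 also: wild-type TIM10 isogenic control strain grown at permissive 25 °C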
PfHsp90 yeast 2: growth inhibition of PfHsp90-expressing yeast, primary screen, antimalarial PfHsp90 inhibitor project, S. cerevisiae, BacTiter-Glo luminescence, single point, set 2. AID 504621, 2011. inhibition, % at 9.4 µM. BacTiter-Glo ATP, 48 h; yeast lacking PDR1 and PDR3 efflux regulators. 0.32% of 310,000 active;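 active = every replicate shows inhibition above about 80%, whatever the replicate mean, limit read from the data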;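 also: 0% = DMSO neutral controls and 100% = 20 µM radicicol positive controls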
tim10-1 inh: growth inhibitors of tim10-1 mutant yeast, primary screen, luminescence, uHTS | AID 463190, 2010 | S. cerevisiae tim10-1 ts strain growth, BacTiter-Glo, 24 h | inhibition, % at 20 µM | 2.2% of 330,000 active;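 active = inhibition of at least 40%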;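 also: mutant grown at 25 °C; 0% = DMSO wells with yeast and 100% = wells holding no yeast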
tim23-1 inh: growth inhibitors of tim23-1 mutant yeast, primary screen, luminescence, uHTS. S. cerevisiae tim23-1 growth, BacTiter-Glo luminescence, 24 h. inhibition, % at 20 µM. 1.3% of 330,000 active. AID 463212, 2010;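 active = growth inhibition of the mutant yeast at or above 50%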;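 also: temperature-sensitive mutant grown at 25 °C; plate controls were DMSO-treated mutant yeast for no effect and medium wells lacking yeast for full effect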
tim10-1 conf: growth inhibitors of tim10-1 mutant yeast, confirmation, single concentration, luminescence, S. cerevisiae; S. cerevisiae tim10-1 ts strain growth, BacTiter-Glo, 24 h; shares compounds with tim10-1 inh; inhibition, % at 20 µM; AID 463213, 2010; 56% of 7,400 active;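 active = inhibition of yeast growth at or above a set limit in either of two repeat tests at 20 µM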;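 also: tim10-1 mutant grown at permissive 25 °C to find synthetic lethal compounds; 0% = DMSO yeast wells and 100% = medium wells without yeast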
* = called active by the depositor; · = no result shown.

SMILES | NLRP3 yeast inh | TIM10 inh | PfHsp90 yeast 2 | tim10-1 inh | tim23-1 inh | tim10-1 conf
CC(C)Cn1c(-c2cccs2)nc2nc3ccccc3nc21 | -9 | -40 | 5 | 31 | 34 | ·
Cc1ccccc1C1C(C#N)=C2NC(=O)c3c(sc4c3CCCCC4)N2C2=C1C(=O)CC(C)(C)C2 (centres undefined) | -1 | 28 | · | 46* | 48 | 32*
O=C(O)CSc1ncnc2scc(-c3ccccc3)c12 | 4 | 10 | -2 | 5 | 10 | ·
CCN(C[C@H]1N[C@@](CC)(C(=O)OC)[C@H]2C(=O)N(C)C(=O)[C@@H]12)C(=O)c1ccc(C(C)(C)C)cc1 | -4 | 3 | -7 | 10 | 16 | ·
O=C(c1cc2c(=O)n3ccccc3nc2s1)N1CCN(Cc2ccccc2)CC1 | 27 | 11 | -24 | 14 | 17 | ·
O=C1S/C(=C/c2ccc(N3CCOCC3)o2)C(=O)N1Cc1ccc(F)cc1 | 25 | 24 | 26 | 42* | 25 | 50*
C/C=C(/C(=C/C)c1ccc(O)cc1)c1ccc(O)cc1 | -18 | 39 | -14 | 44* | 50 | 43*
CCCCNc1cc(NC(C)=O)cc2cc(OC)c(OC)cc12 | 21 | 27 | 3 | 44* | 27 | 31
Cc1oc(-c2cccc(Cl)c2)nc1CN1CCC(C(=O)NCCCN2CC(C)CC(C)C2)CC1 (centres undefined) | 5 | -5 | -11 | 9 | 1 | ·
CC(CC(=O)Nc1ncc([N+](=O)[O-])s1)c1ccccc1 (centres undefined) | 16 | 30 | · | 43* | 40 | 52*
CCCCCCCNC1=CC(=O)CC(c2ccco2)C1 (centres undefined) | 14 | -9 | -98 | 50* | 30 | 14
O=C(Nc1ccon1)c1cccc(S(=O)(=O)N2CCCCC2)c1 | -1 | 3 | -17 | 21 | 6 | ·
Cc1nn(-c2ccccc2)c(Cl)c1C(=O)N1CCN(c2ncnc3c2cnn3-c2ccccc2)CC1 | 18 | 24 | -11 | 41* | 23 | 32*
COCCCN(CCC#N)C(=O)c1c(-c2c(Cl)cccc2Cl)noc1C | 1 | 17 | 13 | 14 | 9 | ·
C=CCn1c(SCc2ccc(C#N)cc2)nnc1-c1ccc(C)cc1 | -3 | 17 | · | 44* | 36 | 28
O=C1c2cccc3cccc(c23)C(=O)N1CCN1CCN(CC(O)COc2ccc3ccccc3c2)CC1 (centres undefined) | 11 | 15 | 19 | 71* | 45 | 62*
COc1ccc(OC)c(NC(=O)Cc2coc3ccc4ccccc4c23)c1 | 27 | 30 | 6 | 42* | 23 | 8
NNC(=O)c1cccc(COc2ccc3c(c2)CCC3)c1 | 24 | 25 | 2 | 47* | 48 | 19
CCOC(=O)C1CCCN(C(=O)c2ccc(Cl)c(S(=O)(=O)N3CCc4ccccc43)c2)C1 (centres undefined) | · | · | 35 | · | · | ·
Nc1c(C(=O)NCc2ccc3c(c2)OCO3)c2nc3ccccc3nc2n1CCCN1CCOCC1 | 6 | 4 | -14 | 44* | 8 | 29
CCC12CN(C(=O)c3ccc(C)cc3)CC(CC)(CN(C(=O)c3ccc(C)cc3)C1)C2=O | 8 | 25 | -13 | 28 | 24 | ·
COC(=O)c1c(NC(=O)C(=O)N2CCOCC2)sc2c1CCCC2 | 13 | 10 | -10 | 52* | 49 | 3
Cc1ccc(NC(=O)C2=C(O)CCn3c2nc2ccccc23)cc1 | 16 | 20 | -26 | 43* | 27 | 0
COc1ccccc1NC(=O)Cn1c2ccccc2c2nc3n(c(=O)c21)CCS3 | 1 | 7 | · | 42* | -2 | 20
O=C(c1ccc2c3n(nc2c1)-c1ccccc1CO3)N1CCCCC1 | -14 | 33 | 34 | 51* | 49 | 48*
CCCN1CCN(S(=O)(=O)c2ccc(-c3cc(C)no3)s2)CC1 | 31 | 6 | 6 | -4 | -3 | ·
Cc1cc(Nc2cccc(F)c2)nc(-c2ccccc2O)n1 | -18 | 37 | -85 | 43* | 33 | 43*
CC1(C)SC(=S)N(NC(=O)Nc2ccccc2)C1N(O)C(=O)Nc1cccc2ccccc12 (centres undefined) | 9 | 14 | -6 | 42* | 31 | 24
Cn1cc(CC(=O)NCc2ccc(F)cc2)c2ccccc21 | 13 | -18 | 0 | 23 | 11 | ·
O=C(Cn1nc(C(F)(F)F)c2c1CCC2)NCc1ccc(Cl)cc1 | 14 | 14 | 17 | 41* | -9 | 30
